The term AC50 denotes the midpoint of the concentration-response curve, whichever way the signal moves.

A number with no mark means an inactive call. The source made the active and inactive calls. No rule for the calls is given here.

Here are results for 39 compounds from PubChem BioAssay AID720650 (Broad Institute, 2013).

This assay in a line: C difficile toxins, biochemical counterscreen, UDPG substrate absence, confirmatory dose response (AID 720650). As to conditions: series mostly up to 19.5 µM; activity change, negative = inhibition: at the top concentration. For orientation: The purpose of a counterscreen is to sort out artefacts and off-target activity.
As for `O=C(Nc1ccccc1F)N1C[C@@H]2N[C@H](C1)C2c1ccc(-c2cccc(F)c2)cc1` (some centres undefined), the “activity change, negative = inhibition” value was 11.1%. Same read-out and setting: as for `COc1cc(-c2n[nH]c(=S)n2/N=C/c2cccn2C)cc(OC)c1OC`, the figure is -11.9%. With `CC(=O)C[C@H]1c2ccccc2S(=O)(=O)N1C1CCCCC1`, the “activity change, negative = inhibition” value was 2.33%.

Take `COc1cccc(C(=O)COC(=O)c2ccc(NC(=O)c3ccccc3)cc2)c1`: the “activity change, negative = inhibition” value was 0.123%. As for `Nc1ncnc2[nH]c(=S)[nH]c12`, the AC50 is more than 39 µM. For the compound `Cn1c(=O)[nH]c(=O)c2c1[nH]c(=S)n2CCCc1ccccc1`, the “activity change, negative = inhibition” value is -19.3%. Turning to `CCC(=O)c1cn(CC(=O)Nc2cccc(C)c2C)c2ccccc12`, the “activity change, negative = inhibition” value is -3.61%.

In the case of `Cc1c(CCCC(=O)O)sc(N)c1C(=O)c1cccc(C(F)(F)F)c1`, the “activity change, negative = inhibition” value was -5.33%. In the case of `O=C(CSc1nc2ccccc2[nH]1)NC1CCCc2ccccc21` (centres undefined), the AC50 was more than 39 µM.

Take `CNC(=S)N/N=C/c1c(C(=O)OC)cnn1-c1ccc(F)cc1F`: the “activity change, negative = inhibition” value was -6.87%. Same read-out and setting: the result for `N#Cc1ccc(C(=O)N/N=C/c2cn(CC(=O)O)c3ccccc23)c(F)c1` reads 13.3%. For the compound `CC(C)OC(=O)C(=O)NNc1ccccc1`, the concentration at half-maximal activity (AC50) was 1.35 µM (active). Regarding `COc1ccc(CCNC(=O)CCCn2nc(C)n3ccnc3c2=O)cc1OC`, the “activity change, negative = inhibition” value was -3.57%. For `Cc1cc(C(=O)Nc2ncc(C)s2)c2ccccc2n1`, the “activity change, negative = inhibition” value was 3.29%. `Cc1ccc(NNC(=O)c2ccno2)c(C)c1`: the AC50 was 5.41 µM (active). In the case of `O=S(=O)(Oc1ccccc1-c1ccccc1)c1ccccc1`, the “activity change, negative = inhibition” value is -15.6%. Still for that read-out and setting: the result for `C/C(=N\OCC(=O)Nc1nc2ccccc2s1)c1ccccc1` reads 8.02%. As to `Cc1ccc(NNC(=O)c2ccno2)cc1C`, the AC50 was 0.302 µM (active). Still for that read-out and setting: as for `O=C(CCn1c(=O)oc2cc(Cl)ccc21)Nc1ccc(O)cc1`, the figure is 4.49 µM (active). `CC(C)Cc1cc(C(=O)N2CCCC(CO)(Cc3ccc(F)cc3)C2)no1` (centres undefined): the “activity change, negative = inhibition” value was 1.04%.

With `Cc1cnc([N+](=O)[O-])n1CCOC(=O)NC(=O)c1ccc(F)cc1`, the “activity change, negative = inhibition” value is 5.97%.

In the case of `COCCCNC(=O)C1CCN(S(=O)(=O)c2c(C)noc2/C=C\c2ccc(OC)cc2)CC1`, the AC50 entry is “inactive”. Consider `COc1cc(/C=N/NC(=O)c2nnn(-c3nonc3N)c2C(C)C)ccc1O`, for which the “activity change, negative = inhibition” value is 2.07%.

For the compound `COc1ccc(C2=NS(=O)(=O)N(C)C(C(=O)NC(C)c3ccccc3)=C2)cc1` (centres undefined), the “activity change, negative = inhibition” value is -15.3%. With `O=C(CC(=O)N/N=C/c1ccc(O)cc1)N/N=C/c1ccc(O)cc1`, the concentration at half-maximal activity (AC50) was 9.03 µM (active).

Take `CCCNC(=O)C[C@H]1CC[C@@H]2[C@H](COc3ccc(NC(=O)c4ccc(Cl)cc4)cc3C(=O)N2C)O1`: the AC50 is more than 39 µM.

On to `Cc1cc(C(C)(C)C)cc(CN2CCN(S(=O)(=O)c3cccs3)CC2)c1O`, for which the “activity change, negative = inhibition” value was -5.83%. On to `COc1cc(/C=N/NC(=O)c2c(C)nc3ccc(Cl)cn23)cc(OC)c1OC`, for which the “activity change, negative = inhibition” value is -0.562%. For the compound `O=C(Nc1ccc(N2CCOCC2)c(Cl)c1)c1ccc2c(c1)OCCO2`, the “activity change, negative = inhibition” value was -12.3%. For the compound `O=C(C[C@@H]1CC[C@@H]2[C@H](COC[C@@H](O)CN2C(=O)Nc2ccc(Cl)c(Cl)c2)O1)NCc1ccncc1`, the “activity change, negative = inhibition” value was -7.79%.

In the case of `Cc1ccc(NC(=O)C2OCCc3ccccc32)cc1C` (centres undefined), the “activity change, negative = inhibition” value was 1.44%. Turning to `COc1ccc(-c2ccc3c(c2)[C@@H]2[C@@H](CCN2C(=O)C2CC2)[C@H](CO)N3C)cc1`, the AC50 was 14.8 µM (active).

On to `CCN(CC)C(=O)C1CCN(S(=O)(=O)c2c(C)noc2/C=C/c2cccc(C)c2)CC1`, for which the “activity change, negative = inhibition” value is 9.5%.

`COC1=C/C(=C/c2c(N)n3nc(CC(=O)N4CCOCC4)sc3nc2=O)C=CC1=O`: the “activity change, negative = inhibition” value was 0.548%. For `CC1=C(C(=O)OCC2CCCO2)C(c2coc3ccccc3c2=O)C2=C(CCCC2=O)N1` (centres undefined), the “activity change, negative = inhibition” value was -5.85%. On to `C[C@@H]1CN([C@@H](C)CO)C(=O)c2c(c3ccccc3n2C)-c2ccccc2CO[C@@H]1CN(C)C`, for which the “activity change, negative = inhibition” value is -5.57% [at 21 µM]. As for `O=C(COc1ccccc1)Nc1ccc(S(=O)(=O)Nc2ncccn2)cc1`, the “activity change, negative = inhibition” value was -3.22%. On the same count and under the same terms, as for `CN(C)CCCNC(=O)C[C@H]1CC[C@@H]2[C@@H](COc3ccc(NC(=O)c4ccc5c(c4)OCO5)cc3C(=O)N2C)O1`, the figure is -0.21%; as for `COc1cc(/C=N/NC(=O)c2cccc([N+](=O)[O-])c2)ccc1O`, -3.22%.
